Records with an inconclusive call do not appear. Active and inactive are the calls of the source. The calls were made as follows: active = hit-call score of the fitted dose curve at least 0.9, where 1 is the maximum; inconclusive = response in the unintended direction; inactive = score below 0.9.
What follows are molecules tested on guinea pig Leukotriene B4 Receptor (LTB4), gene 100379538 (assay: NVS_GPCR_gLTB4: NovaScreen (NVS) G Protein-Coupled Receptor Assay for guinea pig Leukotriene B4 Receptor (LTB4) (AID 2283247)).
How it was run: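 Membranes from guinea pig spleen incubated 2 h with radioligand and compound; bound counts measured by filtration and scintillation. Screened first at 25 uM in duplicate, then actives titrated to a 50 uM top concentration relative to DMSO.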

Row | SMILES | AC50 | outcome
1 | CCCCC(CC)COC(=O)CC(C(=O)OCC(CC)CCCC)S(=O)(=O)O (stereo not given) | 6.15 µM (active) | 
2 | Cc1oc(-c2ccccc2)nc1CCOc1cccc2c1ccn2CCC(=O)O | 4.96 µM (active) | 
3 | CNC(=O)[C@H]1O[C@@H](n2cnc3c(NCc4cc(Cl)ccc4OCc4cc(C)no4)ncnc32)[C@H](O)[C@@H]1N | 25 µM (active) | 
4 | C=CCc1ccc(O)c(OC)c1 |  | inactive
5 | COCCOC[C@H](CC1(C(=O)NC2CCC(C(=O)O)CC2)CCCC1)C(=O)Oc1ccc2c(c1)CCC2 (stereo not given in full) |  | inactive
6 | COc1cc(S(=O)(=O)O)c(C)cc1N=Nc1c(O)ccc2cc(S(=O)(=O)O)ccc12 |  | inactive

Each molecule was assayed against guinea pig Leukotriene D4 Receptor (LTD4), CYSLTR1 (gene 100135514) (UniProt Q2NNR5) (assay: NVS_GPCR_gLTD4: NovaScreen (NVS) G Protein-Coupled Receptor Assay for guinea pig Leukotriene D4 Receptor (LTD4) (AID 2283248)).
How it was run: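 Guinea pig lung membrane preparation; bound radioligand measured by filter scintillation after 1 h, loss of signal versus DMSO marking displacement. Compounds tested at 25 uM in duplicate, hits retested to max 50 uM.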

Sequence of guinea pig Leukotriene D4 Receptor (LTD4), CYSLTR1 (gene 100135514) (Q2NNR5 whole entry, looked up): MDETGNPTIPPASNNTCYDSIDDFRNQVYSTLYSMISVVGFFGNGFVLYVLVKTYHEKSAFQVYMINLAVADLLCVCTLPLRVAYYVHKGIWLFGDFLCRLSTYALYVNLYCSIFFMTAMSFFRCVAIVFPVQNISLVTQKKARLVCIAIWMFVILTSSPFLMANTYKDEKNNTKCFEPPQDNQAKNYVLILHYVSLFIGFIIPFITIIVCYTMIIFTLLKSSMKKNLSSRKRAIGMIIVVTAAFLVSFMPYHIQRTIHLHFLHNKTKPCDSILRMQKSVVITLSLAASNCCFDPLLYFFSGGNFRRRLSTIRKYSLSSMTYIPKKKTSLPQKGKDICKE

Row | SMILES | AC50 | outcome
7 | CCCCC(CC)COC(=O)CC(C(=O)OCC(CC)CCCC)S(=O)(=O)O (stereo not given) | 16.1 µM (active) | 
8 | CCCCCCCC=O | 0.613 µM (active) | 
9 | COc1cc(-c2nc(NC(=O)c3cc4cc(C)cc(C)c4n3CC(=O)O)sc2CCC2CCCCC2)c(OC)cc1Cl |  | inactive

The molecules below were run against human Serotonin, 5-Hydroxytryptamine Receptor 2A (5HT2A), HTR2A (gene 3356) (UniProt P28223) (assay: NVS_GPCR_h5HT2A: NovaScreen (NVS) G Protein-Coupled Receptor Assay for human Serotonin, 5-Hydroxytryptamine Receptor 2A (5HT2A) (AID 2283249)).
How it was run: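 Radioligand displacement on human cortex tissue extract, counted by filtration and scintillation 1.5 h post-dosing. Initial single-concentration screen at 25 uM in duplicate, concentration series in follow-up; DMSO as baseline.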

Sequence of human Serotonin, 5-Hydroxytryptamine Receptor 2A (5HT2A), HTR2A (gene 3356) (P28223 whole entry, looked up): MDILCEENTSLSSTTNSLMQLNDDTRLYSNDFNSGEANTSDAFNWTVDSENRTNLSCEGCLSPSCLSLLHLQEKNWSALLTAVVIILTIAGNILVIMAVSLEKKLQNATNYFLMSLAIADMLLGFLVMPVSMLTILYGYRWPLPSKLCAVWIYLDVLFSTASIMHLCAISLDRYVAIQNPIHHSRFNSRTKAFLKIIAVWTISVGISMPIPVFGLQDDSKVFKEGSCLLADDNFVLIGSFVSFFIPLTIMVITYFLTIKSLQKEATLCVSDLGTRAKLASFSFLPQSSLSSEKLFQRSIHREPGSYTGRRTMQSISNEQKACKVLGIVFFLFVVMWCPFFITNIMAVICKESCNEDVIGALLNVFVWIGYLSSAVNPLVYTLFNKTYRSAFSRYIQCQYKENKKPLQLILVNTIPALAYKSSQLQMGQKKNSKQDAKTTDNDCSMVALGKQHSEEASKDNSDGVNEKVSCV

Row | SMILES | AC50 | outcome
10 | NC(=O)Cn1c(=O)cc(CCN2CCN(c3nccc4sccc34)CC2)c2ccc(F)cc21 | 0.00229 µM (active) | 
11 | CCCCC(CC)COC(=O)CC(C(=O)OCC(CC)CCCC)S(=O)(=O)O (stereo not given) |  | inactive
12 | Oc1ccc2c(c1)OC[C@@H](N1CCC(O)(c3ccc(F)cc3)CC1)[C@H]2O |  | inactive

These molecules were tested on guinea pig Muscarinic, Peripheral (Mperiperal) Receptor, Non-selective Binding, gene 100379235 (assay: NVS_GPCR_gMPeripheral_NonSelective: NovaScreen (NVS) G Protein-Coupled Receptor Assay for guinea pig Muscarinic, Peripheral (Mperiperal) Receptor, Non-selective Binding (AID 2283250)).
How it was run: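 Screened in duplicate at 25 uM, hits retested in concentration series to 50 uM max, using bladder membrane radioligand displacement from guinea pig. Filtration and scintillation counting 1 h post-dose, fitted relative to DMSO.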

Row | SMILES | outcome | AC50
13 | NC(=O)Cn1c(=O)cc(CCN2CCN(c3nccc4sccc34)CC2)c2ccc(F)cc21 | inactive | 
14 | COc1ccc2c(c1)c(CC(=O)O)c(C)n2C(=O)c1ccc(Cl)cc1 | inactive | 
15 | CCCCC(CC)COC(=O)CC(C(=O)OCC(CC)CCCC)S(=O)(=O)O (stereo not given) |  | 25 µM (active)
16 | CNCc1cc(F)ccc1Oc1ccc(Cl)c(Cl)c1 |  | 25 µM (active)
17 | CCOC(=O)CCC(=O)OCC | inactive | 
18 | COc1ccc(S(=O)(=O)N2C(=O)[C@@](c3ccccc3OC)(N3C[C@H](O)C[C@H]3C(=O)N(C)C)c3cc(Cl)ccc32)c(OC)c1 |  | 13.8 µM (active)
19 | CN1CCN(Cc2cc(-c3ccc4[nH]c(=O)oc4c3)co2)[C@@H](c2ccc(F)cc2)C1 | inactive | 
20 | Cc1nc(-c2ccc3c(c2)CCN(CCC2CCC(NC(=O)/C=C/c4ccc(F)cc4)CC2)CC3)no1 (stereo not given) |  | 0.483 µM (active)

The molecules below were run against human Serotonin, 5-Hydroxytryptamine Receptor 5A (5HT5A), HTR5A (gene 3361) (UniProt P47898) (assay: NVS_GPCR_h5HT5A: NovaScreen (NVS) G Protein-Coupled Receptor Assay for human Serotonin, 5-Hydroxytryptamine Receptor 5A (5HT5A) (AID 2283251)).
Experimental: NVS_GPCR_h5HT5A is a biochemical, single-readout assay that uses extracted gene-proteins from HEK293 in a cell-free assay. Measurements were taken 1 hour after chemical dosing in a 96-well plate.NVS_GPCR_h5HT5A is one of one assay component(s) measured or calculated from the NVS_GPCR_h5HT5A assay. It is designed to make measurements of radioligand binding, a form of binding reporter, as detected with scintillation counting signals by Filter-based radiodetection technology.Data from the assay component NVS_GPCR_h5HT5A was analyzed into 1 assay endpoint. This assay endpoint, NVS_GPCR_h5HT5A, was analyzed in the positive analysis fitting direction relative to DMSO as the negative control and baseline of activity. Using a type of binding reporter, loss-of-signal activity can be used to understand changes in the binding as they relate to the gene HTR5A. Furthermore, this assay endpoint can be referred to as a primary readout, because the performed assay has only produced 1 assay endpoint. To generalize the intended target to other relatable targets, this assay endpoint is annotated to the gpcr intended target family, where the subfamily is rhodopsin-like receptor.
Binding assays used specific radioligands (tritiated, iodinated) with non-radioactive competitive displacement ligands in agonist or antagonist protocols (as indicated) and various reference compounds and inhibitors to titrate specific binding to receptors and transporters. Most enzyme assays (CYPs, kinases, phosphatases, proteases, HDACs) used recombinant protein and specific substrates (fluorescence mostly, some colorimetric and radioactive) and inhibitors, followed by a biochemical separation of substrate and product. All assays for the biochemical HTS were initially run in duplicate at a single concentration (10 uM for CYP450 assays and 25 uM for all others). […] Each assay was run with positive and negative controls, and concurrent controls on every plate. The follow-up (secondary) screen tested active chemical-pairs in concentration series, as well as a few additional assays not tested in the primary screen, some selected negative inactives, and several cases re-run in the concentration series for confirmatory purposes.

Sequence of human Serotonin, 5-Hydroxytryptamine Receptor 5A (5HT5A), HTR5A (gene 3361) (P47898 whole entry, looked up): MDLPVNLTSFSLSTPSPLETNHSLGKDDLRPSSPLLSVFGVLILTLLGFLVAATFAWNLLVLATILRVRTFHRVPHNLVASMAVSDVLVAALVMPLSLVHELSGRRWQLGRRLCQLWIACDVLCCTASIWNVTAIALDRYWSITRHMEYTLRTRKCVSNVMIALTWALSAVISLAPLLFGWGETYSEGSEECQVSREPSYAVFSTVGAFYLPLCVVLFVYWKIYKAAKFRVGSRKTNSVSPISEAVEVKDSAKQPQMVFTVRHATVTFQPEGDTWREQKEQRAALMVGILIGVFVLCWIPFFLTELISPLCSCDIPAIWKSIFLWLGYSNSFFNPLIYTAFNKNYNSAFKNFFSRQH

Row | SMILES | AC50 | outcome
21 | NC(=O)Cn1c(=O)cc(CCN2CCN(c3nccc4sccc34)CC2)c2ccc(F)cc21 | 0.834 µM (active) | 
22 | CCCCC(CC)COC(=O)CC(C(=O)OCC(CC)CCCC)S(=O)(=O)O (stereo not given) | 7.45 µM (active) | 
23 | Nc1nc(N)c2nc(CNc3ccc(C(=O)N[C@@H](CCC(=O)O)C(=O)O)cc3)cnc2n1 | 6.28 µM (active) | 
24 | CN1CCN(Cc2cc(-c3ccc4[nH]c(=O)oc4c3)co2)[C@@H](c2ccc(F)cc2)C1 | 9.14 µM (active) | 
25 | COc1cc(-c2nc(NC(=O)c3cc4cc(C)cc(C)c4n3CC(=O)O)sc2CCC2CCCCC2)c(OC)cc1Cl |  | inactive
